In all, about 33,000 sequences were measured (“E-score (-0.5 to 0.5)”: median about -0.016, highest 2% from about 0.31 on). What follows is part of a selection rich in the highest values, with near analogues and random picks from the rest.
These sequences were tested against Cst6 (UniProt P40535) (assay: PBM E-score (8-mer binding enrichment) (E-score (-0.5 to 0.5)); higher = stronger / more preferred TF binding). Settings: protein concentration: 200 nM; construct: GST-DNA-binding domain.
Experimental: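 Universal 'all 10-mer' protein binding microarrays (Agilent AMADID 015681) probed with GST-tagged S. cerevisiae TFs (full-length or DBD) made by in vitro transcription/translation (PURExpress), about 100-200 nM. Bound TF was detected with fluorescent anti-GST. Each ungapped 8-mer (which stands for itself and its reverse complement) is scored by the PBM enrichment score (E-score), a modified Wilcoxon-Mann-Whitney statistic from -0.5 to +0.5, computed with the Universal PBM Analysis Suite. Scale: above 0.35 generally sequence-specific binding.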

Chain of UniProt P40535 (P40535 whole entry, the tested form may be a part): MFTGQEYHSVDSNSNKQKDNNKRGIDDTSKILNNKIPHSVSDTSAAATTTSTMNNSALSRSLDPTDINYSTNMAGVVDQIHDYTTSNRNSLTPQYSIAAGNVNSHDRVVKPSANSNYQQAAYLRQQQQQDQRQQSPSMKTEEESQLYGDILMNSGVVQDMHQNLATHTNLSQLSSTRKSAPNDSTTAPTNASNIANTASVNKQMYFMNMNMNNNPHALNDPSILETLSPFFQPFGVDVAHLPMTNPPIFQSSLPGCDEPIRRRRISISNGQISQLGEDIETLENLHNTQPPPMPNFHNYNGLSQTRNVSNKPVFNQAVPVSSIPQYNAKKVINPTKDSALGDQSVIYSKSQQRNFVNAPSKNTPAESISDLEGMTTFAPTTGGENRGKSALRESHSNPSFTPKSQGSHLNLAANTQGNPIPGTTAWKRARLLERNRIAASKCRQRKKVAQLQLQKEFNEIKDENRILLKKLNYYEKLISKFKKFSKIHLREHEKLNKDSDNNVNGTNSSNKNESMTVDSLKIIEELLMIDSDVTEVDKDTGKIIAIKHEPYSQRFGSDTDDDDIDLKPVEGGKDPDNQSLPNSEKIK

Sequence | PBM E-score
AATGATAG | 0.174
AATGTCAG | -0.00168
GCGTATTA | 0.0768
AATCGTCT | 0.11
AGATTACG | 0.386
ATTTTATG | 0.248
ACGGCATG | 0.126
GCGTCACC | 0.448
CGATTGAG | -0.0697
ACGTAATG | 0.476
CACGGCGC | 0.357
CATGCCCC | -0.109
CCCGTCAA | -0.228
AGTATGTC | 0.155
CATCCTAC | -0.0877
AACATCAC | 0.295
CGTATGAC | 0.443
ATCATTTG | 0.165
ACCGACGG | -0.0433
AGAAAAGA | 0.112
CTCATCGA | -0.0055
AGCCGATA | -0.0664
CATTTTAC | 0.273
GGACGTAC | -0.065
AACGTACA | 0.0856

Sequence | PBM E-score
AGCTATCG | -0.106
ATCTTCTC | -0.0503
AAACATCA | 0.268
GATGACGC | 0.473
CGACCTCA | 0.0422
ATTTGTTA | 0.22
GAGCCTCC | -0.278
TAATGTCA | 0.356
ACAGCCCC | -0.228
GTATACCA | -0.051
AGTGCAGC | -0.108
CTGGCGTC | -0.0408
TGATGACA | 0.368
ATTGATGC | 0.262
GTGATGAA | 0.154
GAGCGTCA | 0.271
CACGTTAA | 0.0603
CGTCATAA | 0.476
CGACATCC | -0.0566
CATACGTA | 0.383
GAGGTGAC | 0.407
ACTATGTC | 0.0789
CAGACCTA | -0.00947
CTAGTGCC | -0.125
CACGTATG | 0.204

Sequence | PBM E-score
CGGATGAC | 0.321
CCACCTCA | -0.114
CTCAGACC | -0.22
TACCCGAA | -0.133
CCTCACAG | -0.0712
CGATGAGA | -0.048
GATAAGAA | 0.291
CACGTATA | 0.167
GAAAAGCA | -0.0869
TATGATGA | 0.337
TCAGCGCA | -0.176
GATGTCAA | 0.245
GTACGTAA | 0.449
ATCCCTCG | -0.263
GGTTGCAC | -0.136
ATTTCGGG | 0.0105
GGGGTGAC | 0.284
ACCCCCCC | -0.357
CTATAATA | 0.0135
CATGAAAG | 0.082
TGACATCA | 0.496
AATTGCCC | -0.055
GCTACGTA | 0.213
CCTCATAA | 0.199
ACGACGAG | -0.211

Sequence | PBM E-score
ATCAGTGA | 0.136
CAGTCACC | -0.113
CCGGATCG | -0.134
GGGTCGCA | -0.144
AAGTTAAT | 0.213
GAAAGGTC | -0.196
ATGTATGA | 0.336
GGCACCAC | -0.1
CTATGTCA | 0.392
CGATGACC | 0.0541
AGGAGAAG | -0.154
CAACGGCA | 0.094
CTCCGTAA | -0.0462
AAGCCTTA | -0.0547
CATGATAC | 0.251
GGCCTGAA | -0.122
CATCATGC | 0.362
ACATCAGT | 0.218
AGAGTACC | -0.135
ATAATGAG | 0.0695
TGAACCAA | 0.184
AATCACCC | -0.00614
TACGTTAA | 0.189
AATGACGT | 0.495
AATTACAG | 0.15

Sequence | PBM E-score
CACCCTCA | -0.212
AGTGGGTG | 0.0423
TTACGGAA | 0.178
AGCTTTTC | -0.00677
CGCTTCGC | -0.0922
CCAAACTC | -0.0716
CAAACTCA | 0.0635
GGAGGCGA | -0.154
ACTATTGA | 0.202
ATGTCAAG | 0.235
TAGGCTGA | -0.0803
AATTATTA | 0.321
AGTCATTA | 0.0194
AGAGCCCA | -0.263
GGATATCA | -0.0151
GCCGCCGA | 0.0801
CGTCGCCA | -0.0999
CTTCACAA | -0.0895
ACTACCTC | 0.0105
GTAAGTCA | 0.132
CAAAGCTA | 0.0247
AACGTCCA | 0.0436
ACGTCAAT | 0.455
CAACGCCG | 0.191
ACGCGTAA | 0.129

Sequence | PBM E-score
ACGTAAGT | 0.422
CCTCAACG | -0.102
GGAGAATA | 0.103
CAAGGCAG | -0.119
CTAATTTC | 0.128
CGCCAGCC | -0.193
GATGCACC | -0.163
ACGTATAC | 0.307
ATGTGGGC | -0.068
GTGACGGA | 0.352
CTAACGTC | 0.356
GAAATCCC | -0.101
CCCCATTA | -0.257
AGTGATGC | 0.317
ATAATTAC | 0.349
ATTACACC | 0.089
GCATTAAA | 0.163
CCATAGCG | -0.0739
CCGTACTC | -0.113
CATAAGAA | 0.342
AGCCTTAT | -0.0913
TACACAAA | 0.311
ATGTCATC | 0.432
CATATATA | 0.272
ACCGGTGC | -0.105

Sequence | PBM E-score
CCGGCGTC | -0.0641
ACGGCTCG | 0.312
CTCACCAC | -0.0767
CGTGGTGC | -0.177
ATGATGCA | 0.362
AGCGGAAT | -0.0286
AATATAAT | 0.156
ATGCGGCC | 0.0608
CGTCAATA | 0.349
ACAATGAC | 0.336
GACTTAAC | -0.167
ATAGCGGA | -0.107
CTCTATTA | 0.0287
AGAGGTTC | -0.11
CTTACGTC | 0.421
GCGCAGCC | -0.38
AAGACGCG | -0.111
GATCGTCA | 0.294
ACATCCGT | 0.0894
ATCGCGTG | 0.0786
ATTATGTA | 0.355
ACGGCTTC | 0.0724
GTCATCAC | 0.409
AATGCACG | 0.0682
CCGCGTCG | 0.0654

— the supplement of paper PMC3334620
